Screening results (PubChem BioAssay)
POLI inh: inhibitors of human DNA polymerase iota | Q9UNA4 | Pol iota fluorescent replication assay, 10 min | Potency, µM (doses to about 115 µM), usual class: inhibitors | hit rate 1% among 390,000 | AID 588590
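Fluorescent replication assay read twice, at 0 min and 10 min after adding 50 nM (final) substrate. Enzyme (10 nM) and compounds were first incubated 15 min at room temperature; enzyme-free buffer wells were negative controls.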
L3MBTL1 inh: inhibitors of human L3MBTL1; Q9Y468; AlphaScreen L3MBTL1–H3K9me1 peptide binding; Potency, µM (doses to about 57.1 µM), hits mostly inhibitors; hit rate 0.66% among 230,000; AID 485360; further: nearly all actives have a fitted effect of over 60% in size
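First, the protein-peptide complex forms for 30 min at room temperature (L3MBTL1 50 nM, biotinylated H3K9me1 peptide 75 nM). Next, compounds are pin-transferred and incubated 30 min. Finally, AlphaScreen beads are added and read after 30 min.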
Pol eta inh: DNA polymerase eta (human) inhibition. hit rate 1.2% among 390,000. Q9Y253. Potency, µM (series often up to 114 µM), most hits filed as inhibitors. recombinant Pol eta, fluorescent DNA replication assay. AID 588591
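Pol eta (10 nM) was preincubated with compounds for 15 min at room temperature, after which fluorescent replication substrate (50 nM final) was added to start the reaction. Fluorescence was read kinetically at 0 and 10 min.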
POLK inh: blocks human DNA polymerase kappa activity; purified Pol kappa, fluorescent DNA synthesis assay, 10 min; Potency, µM (top dose mostly 107 µM), most hits filed as inhibitors; hit rate 0.53% among 400,000
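Here, compound and 10 nM enzyme are combined for 15 min at room temperature; adding 50 nM substrate (final) starts DNA synthesis, tracked by fluorescence at 0 and 10 min against buffer-only wells.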
Pol beta inh: DNA polymerase beta (human) inhibition; hit rate 1.3% among 340,000; Pol beta primer extension/strand displacement, fluorescence kinetic; Potency, µM (doses to about 114 µM), hits mostly inhibitors; P06746
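Enzyme-only controls used 10 nM Pol beta; buffer lacking enzyme served as negative control. Compound preincubated 15 min, then 50 nM substrate added; 0 and 10 min reads at room temperature.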
Hits are given with their value; [ ] = another dose, or the depositor's remark. In the library only some 2.4% were active in any assay of this set; here they are far more common. The call rests on the fitted dose curve; in most records, active means well fitted curve in the direction sought with a large enough effect; inconclusive means small, poorly fitted or top-dose-only effect, or another doubt; inactive means no such curve, though single readings can be large; an effect the other way counts as inactive or inconclusive.

O=C(COc1c(Br)cc(Br)c2cccnc12)Nc1ccccc1F was read as POLI inh inactive, L3MBTL1 inh inactive[11.4 µM], Pol eta inh inconclusive, POLK inh inactive and Pol beta inh 4.5µM.
For Cc1cc(-c2nnc(SCC(=O)Nc3ccc(C)c(C)c3)n2N)n[nH]1 the results were POLI inh inactive, Pol eta inh inactive, POLK inh inactive and Pol beta inh 2µM.
`CN(C)S(=O)(=O)c1cccc(NC(=S)N/N=C/c2cccc(O)c2)c1` gave POLI inh inactive, L3MBTL1 inh inactive, Pol eta inh inactive, POLK inh inactive and Pol beta inh inconclusive.
Screening CCOC(=O)C1CCN(C(=O)C2CCN(S(=O)(=O)c3c(C)noc3/C=C/c3ccc(C)cc3)CC2)CC1 returned POLI inh inactive, Pol eta inh inactive, POLK inh inactive and Pol beta inh inactive.
For Cc1ccc(C)n1C(CC(=O)O)c1ccc(C#N)cc1 (configuration not stated) the results were POLI inh 50.1µM, L3MBTL1 inh inconclusive, Pol eta inh 22.4µM, POLK inh 79.4µM and Pol beta inh inactive.
Cc1ccc(C2CC(=O)NC(SCc3ccccc3)=C2C#N)o1 (configuration not stated) was read as POLI inh inconclusive, L3MBTL1 inh 18µM, Pol eta inh inactive, POLK inh inactive and Pol beta inh inactive.
Screening O=C(CSCc1ccc(Cl)cc1)N/N=C/c1ccc(OCC(=O)Nc2ccccc2)cc1 returned POLI inh inconclusive, L3MBTL1 inh inactive, Pol eta inh inactive, POLK inh inactive and Pol beta inh 79µM.
Screening CCc1ccc(Nc2nnc(SCC(=O)NC(=O)CN3CCCC3=O)s2)cc1 returned POLI inh 45µM, L3MBTL1 inh inactive, Pol eta inh 45µM and POLK inh inactive.
For COc1ccc(CN(CC(O)COCc2ccccc2)S(=O)(=O)c2ccccc2Br)cc1OC (configuration not stated) the results were POLI inh inactive, L3MBTL1 inh inactive, Pol eta inh inactive and POLK inh inactive.
For CCc1ccc(N=C2NC(=O)CC(C(=O)Nc3ccc(OC)cc3)S2)cc1 (configuration not stated) the results were POLI inh inactive, Pol eta inh inconclusive, POLK inh inactive and Pol beta inh 18µM.
For Cc1ccc(NC(=O)NC(=O)N(C(C)C)S(=O)(=O)c2ccc(C)cc2)cc1 the results were POLI inh inactive, L3MBTL1 inh inactive, Pol eta inh inactive, POLK inh inactive and Pol beta inh 89µM.
For O=C(Nc1cc(Cl)cc2c1-c1ccc(Cl)cc1C2O)C(Cl)Cl (configuration not stated) the results were POLI inh inactive, Pol eta inh inactive and POLK inh inactive.
For CC1C=CC=CC=CC=CC=CC=CC=CC(OC2OC(C)C(O)C(N)C2O)CC2OC(O)(CC(O)CC(O)C(O)CCC(O)CC(O)CC(=O)OC(C)C(C)C1O)CC(O)C2C(=O)O (configuration not stated) the results were POLI inh 1.3µM, Pol eta inh 0.89µM and POLK inh 18µM.
For Cn1nc2c(c1C(=O)N1CCCC(C(=O)c3cc(F)ccc3F)C1)CCCC2 (configuration not stated) the results were POLI inh inactive, L3MBTL1 inh inactive, Pol eta inh inactive, POLK inh inactive and Pol beta inh inactive.
O=C1c2ccccc2C(=O)c2c([N+](=O)[O-])ccc(O)c21 was read as POLI inh 50µM, L3MBTL1 inh inactive, Pol eta inh 32µM, POLK inh inactive and Pol beta inh inconclusive.
`Cc1nnc(N2CCN(c3ccccc3F)CC2)c2c1nnn2Cc1ccccc1` gave POLI inh inactive, Pol eta inh inactive, POLK inh inactive and Pol beta inh inactive.
Screening O=C(NCc1ccco1)c1c(F)c(F)c(F)c(C(=O)NCc2ccco2)c1F returned POLI inh inactive, L3MBTL1 inh inactive, Pol eta inh 44.7µM, POLK inh inconclusive and Pol beta inh inconclusive.
For Cc1ccc(NC(=O)COc2ccc(/C=N/NC(=O)CSCc3ccccc3)cc2)cc1 the results were POLI inh inconclusive, L3MBTL1 inh inactive, Pol eta inh inactive, POLK inh inactive and Pol beta inh inconclusive.
For CC(Sc1nnc2c(n1)[nH]c1ccccc12)C(=O)NC1CCCCC1 (configuration not stated) the results were POLI inh inactive, Pol eta inh inactive, POLK inh inactive and Pol beta inh 44.7µM.
For COc1cc(/C=C2\C(=O)NN(c3ccc(C)cc3)C2=O)cc([N+](=O)[O-])c1O the results were POLI inh inactive, L3MBTL1 inh inactive, Pol eta inh 22.4µM, POLK inh inactive and Pol beta inh inconclusive.
Screening COC(=O)c1c(NC(=O)COC(=O)c2ccccc2O)sc2c1CCCCC2 returned POLI inh inactive, L3MBTL1 inh inactive, Pol eta inh inactive, POLK inh inactive and Pol beta inh inactive.
